High-throughput results: PubChem, National Center for Advancing Translational Sciences (NCATS)
ClpP mod = qHTS Assay for Activators of ClpP; ATP-dependent Clp protease proteolytic subunit (Bacillus subtilis (strain 168)), P80244; purified B. subtilis ClpP, FRET peptide cleavage, 20 min; Potency, µM (doses to about 57.5 µM), inactives show top-dose activity change, negative = active; 1.9% of 340,000 active; AID 651965, 2013; active means well fitted falling curve with a large enough effect; inconclusive means small, poorly fitted or top-dose-only effect; inactive means no such curve, though single readings can be large or run the other way; further: potency means the concentration at half of the fitted maximal effect; the source files actives as falling curves though it sought activators and does not explain the sign; nearly all actives have a fitted effect of over 65% in size
Target sequence (P80244 whole entry, looked up): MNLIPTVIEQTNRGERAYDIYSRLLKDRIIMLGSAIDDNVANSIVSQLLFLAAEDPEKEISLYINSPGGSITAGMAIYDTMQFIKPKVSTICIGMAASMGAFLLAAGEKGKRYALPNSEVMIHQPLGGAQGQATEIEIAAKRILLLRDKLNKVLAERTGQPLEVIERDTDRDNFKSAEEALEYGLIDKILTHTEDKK
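Buffer: 100 mM Tris/HCl pH8, 100 mM KCl, 0.05% low protease BSA, 2.5% glycerol, 0.01% Tween-20. ClpP 10 microg/mL final; 20 min RT; delta FRET normalized to ADEP and DMSO controls.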
IL1B secr inh = inhibitors of inflammasome signaling (IL-1 beta secretion). AID 743279. THP-1 LPS/ATP IL-1B secretion, AlphaLISA, 16 h; active compounds read low. 4.7% of 360,000 active. activity change, % at 57.5 µM; in the data active means activity change below about -50%; inconclusive means mostly about -30% to -49%; further: on the % scale 0 is the no-effect control and ±100 the full control effect
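THP-1 cells pretreated 1 hr with compounds (up to 57.5 uM final), then stimulated with LPS (250 ng/mL final) plus ATP (1.25 mM final); secreted IL-1B measured by AlphaLISA after 16 hr, decreased signal indicating inhibition.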
D3 ag = D3 dopamine receptor (human) agonism | D3R DiscoveRx beta-arrestin cells, luminescence, 90 min | max activation, % | 0.58% of 410,000 active | AID 652048; in the data active means max activation above about 30%; further: 0% is about no effect
Target sequence (P35462 whole entry, looked up): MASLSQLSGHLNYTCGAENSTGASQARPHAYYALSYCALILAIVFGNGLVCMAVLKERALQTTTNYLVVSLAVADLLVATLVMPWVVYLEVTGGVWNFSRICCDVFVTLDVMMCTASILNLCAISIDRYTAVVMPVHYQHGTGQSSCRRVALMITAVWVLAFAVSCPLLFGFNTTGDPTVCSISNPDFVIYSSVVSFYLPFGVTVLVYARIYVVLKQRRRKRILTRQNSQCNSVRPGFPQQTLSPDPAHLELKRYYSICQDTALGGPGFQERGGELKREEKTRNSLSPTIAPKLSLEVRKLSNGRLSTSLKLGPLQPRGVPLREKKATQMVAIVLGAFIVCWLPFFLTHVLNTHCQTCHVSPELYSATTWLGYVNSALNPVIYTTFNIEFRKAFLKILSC
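Agonist mode: compounds and dopamine controls were applied to plated cells for 90 min at 37 degrees C after an overnight attachment at 1500 cells/well. Luminescent read-out followed 30 - 60 minutes at room temperature with DiscoveRx detection reagent.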
DRD3 antagonist = antagonists of human D3 dopamine receptor; D3R cells, DiscoveRx beta-arrestin luminescence, antagonist mode; active compounds read low; P35462; 2.5% of 360,000 active; max response, negative = inhibition, %; in the data active means max response below about -50%; inconclusive means no clear call, values can overlap the other calls; further: on the % scale 0 is the no-effect control and ±100 the full control effect
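Cells expressing the human receptor were seeded at 1500 cells/well, incubated overnight at 37 degrees C in 5% CO2, then exposed to library compounds with dopamine controls for 90 minutes at 37 degrees C before luminescent detection.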
TDP1 cell noCPT = qHTS for Inhibitors of human tyrosyl-DNA phosphodiesterase 1 (TDP1): qHTS in cells in absence of CPT | DT40 Tdp1-/- hTDP1 cells, no CPT, ATP luminescence, 48 h | Potency, µM (doses to about 46.2 µM), for inactives: at the highest dose activity change, negative = growth inhibition, hits mostly inhibitors | 15% of 420,000 active | AID 686978, 2013; further: potency means the concentration at half of the fitted maximal effect; on the % scale 0 is the no-effect control and ±100 the full control effect; nearly all actives have a fitted effect of over 55% in size
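DT40 Tdp1-/-;hTDP1 cells, no CPT (DMSO vehicle only), 400 cells/well; compounds pin-transferred; ≥48 hr, 37 °C; CellTiter-Glo 30 min RT dark, luminescence read.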
TDP1 cell CPT = DT40-hTDP1 cell growth loss with CPT; 12% of 420,000 active; AID 686979; chicken DT40 Tdp1-/-;hTDP1 cells + 20 nM CPT, ATP luminescence, 48 h; Potency, µM (titrated, usually from 46.2 µM), without a hit: at the top dose activity change, negative = growth inhibition, actives largely listed as inhibitors; further: potency means the concentration at half of the fitted maximal effect; on the % scale 0 is the no-effect control and ±100 the full control effect; nearly all actives have a fitted effect of over 55% in size
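Chicken DT40 Tdp1-/- cells complemented with human TDP1, 400 cells/well, exposed to compounds plus 20 nM camptothecin for at least 48 h at 37 C; viability read as ATP content by CellTiter-Glo luminescence.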
* hit, by the source's call; u = inconclusive; x = no result given; ! = not active in a repeat; [ ] = remark or other dose. Shown are actives, neighbours in structure and some others; about 21% of the full set was active somewhere. Unless noted, the call rests on the fitted dose curve; in most records, active means well fitted inhibition curve with a large enough effect; inconclusive means small, poorly fitted or top-dose-only effect; inactive means flat fitted curve, though single readings scatter.

SMILES	ClpP mod	IL1B secr inh	D3 ag	DRD3 antagonist	TDP1 cell noCPT	TDP1 cell CPT
CCCN1CCN(C(=O)c2noc3c2COc2ccc(C)cc2-3)CC1	-17%	4	0	-64*	16µM*	21µM*
Cc1cc(OCc2cc(C(=O)N3CCCCCC3)no2)cc(C)c1Cl	1%	0	-29	-15	u	15µM*
Cc1ccc(-n2cc(-c3ccccc3)nc2S(=O)(=O)CC(=O)Nc2ccc(F)cc2)cc1	-2%	x	-12	x	u	23µM*
CCN(CC)S(=O)(=O)c1ccc(/C(O)=C(\C#N)c2nc3ccccc3n2C)cc1	1%	u	-3	1	u	u
O=S(=O)(N/N=C/c1ccc2c(c1)OCCO2)c1ccc(Cl)cc1	-2%	6	3	-20	-10%	-21%
CCCCn1nc(C(=O)N(CC)CC(=O)Nc2c(F)cccc2F)c2ccccc2c1=O	0%	13	0	12	u	u
CCN1CCCC1CNc1ccc(S(C)(=O)=O)cc1[N+](=O)[O-] (centres undefined)	x	13	-18	-54*	-13%	-1%
COc1ccc(/C=C2\C(=O)ON=C2c2ccccc2)cc1OC	0%	-98*	-1	11	u	26µM*
C=CCN(c1ccccc1OC)S(=O)(=O)c1cccc(C(=O)OCC(=O)c2c(N)n(C)c(=O)n(C)c2=O)c1	-1%	6	6	0	18µM*	u
CCOC(=O)c1sc(NC(=O)CCCn2nc([N+](=O)[O-])c(Cl)c2C)c(C(=O)OCC)c1C	-3%	-23	-3	1	u	u
CCOC(=O)[C@]12CCCC=C1N(Cc1cccc3ccccc13)C(=O)[C@H](CC(=O)NCc1ccc(OC)c(OC)c1)C2	-8%	-69*	-6	0	16µM*	u
Cc1ccc(C2CC(c3cccc(Cl)c3)n3nc(N)nc3N2)cc1 (centres undefined)	-11%	-22	-22	-2	18µM*	15µM*
CCCCCCCN1N=C(C)C(C(=O)c2ccccc2)C1=O (centres undefined)	0%	21	4	-25	u	u
COc1ccc(NC(=O)CN(C)C(=O)c2cc(-c3ccco3)nc3ccccc23)cc1	-14%	-1	-7	3	u	u
O=C(CC1CCCCC1)Nc1ccccc1-c1ccccc1	-1%	-4	0	10	21µM*	u
C[C@H](CO)N1C[C@H](C)[C@@H](CN(C)S(=O)(=O)c2ccccc2)Oc2c(NC(=O)Nc3ccc(C(F)(F)F)cc3)cccc2C1=O	1%	u	4	-13	16µM*	u
CN1N/C(=C\c2ccccc2)N=C2C(=O)N(C)C(=O)N=C21	-2%	x	x	x	u	1.4µM*
Cc1nn(CCCC(=O)NCCc2ccccc2)c(=O)c2nn(-c3ccccc3)c(C)c12	-9%	u	-4	-17	11%	-2%
CC1(C)Cc2c(cnn2-c2ccc(F)cc2)C(NC(=O)C2=NNC(=O)CC2)C1 (centres undefined)	-2%	29	2	5	u	15µM*
CCCCN1C(=O)C(NC(C)=O)c2cc(Br)ccc21 (centres undefined)	-8%	17	-3	-5	21µM*	u
CC(C)NCC(O)COc1cccc2ccccc12 (centres undefined)	0%	8	x	x	16µM*!	16µM*!
COc1ccc(NC(=O)CN2CCN(CC(=O)Nc3ccccc3OC)CC2)c(OC)c1	0%	18	4	3	-8%	-4%
COc1ccc(C2CC(c3c(-c4ccccc4)c4cc(Cl)ccc4[nH]c3=O)=NN2C(=O)CCC(=O)O)cc1 (centres undefined)	x	-5	-2	2	1%	1%
COc1cc(/C=N/OCC(=O)Nc2cc(C)cc(C)c2)ccc1OCc1ccc(Cl)cc1	-11%	-5	3	0	13µM*	u
COc1cccc(NC(=O)Cn2c(=O)n(-c3ccccc3)c(=O)c3sccc32)c1	-2%	-4	8	0	13µM*	u
SMILES	ClpP mod	IL1B secr inh	D3 ag	DRD3 antagonist	TDP1 cell noCPT	TDP1 cell CPT
Cc1cccc(N2CCN(c3ncnc4c3c(-c3ccccc3)cn4-c3ccccc3)CC2C)c1 (centres undefined)	-3%	x	13	x	u	u
CCOc1ccc(N(C)Cc2cc(=O)oc3ccc(OCC)cc23)cc1	-10%	-9	-19	-20	u	-13%
O=C(N/N=C/c1ccc(O)cc1O)C(=O)N/N=C/c1ccc(O)cc1O	x	175	40*	5	u	u
COc1ccc(C(C)=O)cc1COC(=O)Cc1cc(OC)c(OC)c(OC)c1	x	-6	6	18	-26%	-14%
Cc1ccccc1OCC(=O)Nc1cc(C)c(O)c(-c2nc3ccccc3o2)c1	2%	x	x	x	u	10µM*
CCOC(=O)c1c(C)[nH]c(CCC(=O)NCCCN2CCN(c3ccccc3F)CC2)c1C	-1%	x	12	x	u	u
CC(=O)c1cc2c(cc1NC(=O)c1cc(C)nn1-c1ccccc1)OCO2	u	24	2	5	3.7µM*	5.2µM*
Cc1ccc2nc(-c3ccccc3)c(Cc3ccccn3)n2c1	4%	25	7	2	u	u
COc1cccc(C(=O)c2ccccc2C(=O)O)c1	0%	34	3	15	9%	-4%
COc1ccc(C(CNC(=O)c2oc3ccc(Cl)cc3c2C)N2CCCCC2)cc1 (centres undefined)	-1%	0	-18	-103*	23µM*	16µM*
COc1ccc(S(=O)(=O)N(CCC(N)=O)Cc2ccco2)cc1OC	x	2	2	6	-12%	7%
COc1ccc(C=O)cc1COc1ccc(Cl)cc1[N+](=O)[O-]	-2%	12	-3	u	21µM*	u
CCOC(=O)c1c(NC(C)=O)sc2c(OCC(O)CN(CC)CC)c(Br)ccc12 (centres undefined)	x	u	-11	0	21µM*	u
COCC(C)n1c(SCc2ccc(OC)c(F)c2)nc2ccccc2c1=O (centres undefined)	x	51	2	9	4.1µM*	5.8µM*
COc1ccc(-c2noc(COc3cc(C)c(Br)c(C)c3)n2)cc1OC	2%	x	-12	x	-27%	-29%
O=C(C[C@H]1C[C@H](C(=O)N2CCCCC2)[C@@]2(CCc3ccccc3)c3[nH]c4cc(-c5ccco5)ccc4c3CCN2C1=O)NCc1ccco1	3%	-51*	-19	u	u	u
COCCNC(=O)c1ccc2c(c1)ncn2-c1cc(C)ccc1OC	-1%	x	-17	x	-12%	-25%
O=C(C1CCCN(Cc2cccc(F)c2)C1)N1CCCCC1 (centres undefined)	-1%	-2	-8	-73*	-14%	-9%
